In PubChem BioAssay one finds composite z-score, composite Z-score and z-score data, which are given here for 5 compounds.

One assay has as its target Albumin (Bos taurus) (UniProt P02769). The assay is described as follows: bovine serum albumin binders on microarray, profiling panel, artefact control for SMM control protein annotation, biochemical, small-molecule microarray, Alexa647 label, 635/667 nm fluorescence (AID 1118).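 Further: score merges 667 nm emission intensity and signal-to-noise per printed compound spot.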 Particulars: BSA-A647 binding, fluorescence 635 nm, higher = more signal.
Assay [1] is described as follows: small-molecule microarray binders of probe aXIP, primary screen, biochemical, NeuroSMM set, 635/667 nm fluorescence (AID 1119).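 Further: probe is the protein aXip251-270 applied at 1 µg/mL to compound-printed slides; binding of probe to printed compounds measured as 667 nm fluorescence plus signal to noise.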 Particulars: higher = more signal, called active from +8 up or from −8 down.
Assay [2] can be described thus: small-molecule binders of probe aNOTCH3, primary screen, biochemical, small-molecule microarray, 635/667 nm fluorescence (AID 1120).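 Further: probe is a biotin-tagged antibody raised against NOTCH3 rather than NOTCH3 protein; score merges spot fluorescence near 667 nm with spot signal to noise.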 Particulars: higher = more signal.
Assay [3] in a line: small-molecule binders of probe aNOTCH2, primary screen, biochemical, small-molecule microarray, 635/667 nm fluorescence (AID 1121).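 Further: score merges feature fluorescence read at 667 nm with its signal to noise.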 Particulars: higher = more signal.
Assay [4] addresses Carbonic anhydrase 2 (Homo sapiens) (UniProt P00918). The assay is described as follows: CAII small-molecule binders, profiling panel, biochemical, small-molecule microarray, Alexa647-labelled CAII (AID 1122). The settings on record: CAII-A647 binding fluorescence, higher = more signal.
Assay [5] in a line: COS7 lysate on small-molecule microarray, probe aHis, 635 nm (AID 1123).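 Further: z-score combines 667nm fluorescence intensity with signal-to-noise per printed compound spot.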 Particulars: COS7 cell lysate, fluorescence, higher = more signal.
Assay [6] can be described thus: compound binding in COS7 lysate, probe aLAP1, primary screen, cell lysate, small-molecule microarray (AID 1124).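 Further: lysate comes from COS7 cells expressing LAP1 and is applied at 0.3 µg/mL; score merges spot fluorescence near 667 nm with signal-to-noise over triplicate slides.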 The settings on record: probe aLAP1, fluorescence, higher = more signal.
In the next assay the test system is Sam68 (KHDRBS1). Put plainly: Sam68 small-molecule binders, primary screen, biochemical, small-molecule microarray, 635 nm fluorescence (AID 1125).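 Further: score merges 667 nm channel intensity with signal to noise over triplicate slides.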 The settings on record: small-molecule microarray binding, higher = more signal.
The subject of assay [7] is Chordin-like protein 2 (CHRDL2). The assay is described as follows: CHRDL2 small-molecule binders, primary screen, biochemical, small-molecule microarray, 635 nm fluorescence (AID 1126).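 Further: printed compound slides probed with Chrdl2 protein at 4 µg/mL for 1 h at 4 C; score merges 667 nm emission intensity with signal to noise over three replicate slides.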 Particulars: small-molecule microarray binding, fluorescence 635 nm; higher = more signal.
Assay [8] concerns the target Concanavalin-A (Canavalia ensiformis) (UniProt P02866). Put plainly: ConA small-molecule binders, primary screen, artefact control for SMM control protein annotation, biochemical, small-molecule microarray, Alexa647 label, 635 nm (AID 1127).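 Further: z combines 667 nm emission intensity with signal-to-noise across three replicate slides.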 The settings on record: ConA-A647 binding fluorescence, higher = more signal.
Assay [9] is described as follows: anti-His antibody binders, primary screen, artefact control for SMM control protein annotation, biochemical, small-molecule microarray, 635 nm fluorescence (AID 1128).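 Further: score merges feature fluorescence with signal-to-noise for each printed compound spot.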 The settings on record: anti-His Alexa647 antibody binding, higher = more signal.
The subject of assay [10] is Human papillomavirus type 1a E7 protein (residues 1-88). The assay is described as follows: HPV1a E7 small-molecule binders, primary screen, biochemical, small-molecule microarray, residues 1-88, 635 nm (AID 1129). Particulars: small-molecule microarray binding, fluorescence 635 nm; higher = more signal.
Assay [11] concerns the target Focal adhesion kinase 1 (Homo sapiens) (UniProt Q05397). The assay is described as follows: small-molecule microarray binders of FAK, primary screen, biochemical, 635/667 nm fluorescence, BSA, DTT (AID 1130).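 Further: composite of spot emission at 667 nm and signal to noise over triplicate slides.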 The settings on record: PTK2 binding, 635 nm fluorescence, higher = more signal.
The subject of assay [12] is Fibrinogen (Alexa647-labelled). The assay is described as follows: fibrinogen binders on compound microarrays, profiling panel, artefact control for SMM control-protein annotation, biochemical, small-molecule microarray, 635/667 nm fluorescence (AID 1131).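 Further: z-score merges 667 nm fluorescence with per-spot signal-to-noise over triplicate slides.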 Particulars: fibrinogen-A647 binding fluorescence, higher = more signal.
Assay [13] concerns the target Follistatin (Homo sapiens) (UniProt P19883). The assay is described as follows: follistatin binders on small-molecule microarrays, primary screen, biochemical, small-molecule microarray, 635/667 nm fluorescence (AID 1132). The settings on record: FST binding, 635 nm fluorescence, higher = more signal.
For assay [14], the target named is Fibroblast growth factor 2 (Homo sapiens) (UniProt P09038). The assay is described as follows: FGF2 binders on small-molecule microarrays, primary screen, biochemical, small-molecule microarray, 635/667 nm fluorescence (AID 1133). The settings on record: small-molecule microarray binding, FGF2, fluorescence 635/667; higher = more signal.
Sequence of Fibroblast growth factor 2 (Homo sapiens) (P09038 whole entry, looked up): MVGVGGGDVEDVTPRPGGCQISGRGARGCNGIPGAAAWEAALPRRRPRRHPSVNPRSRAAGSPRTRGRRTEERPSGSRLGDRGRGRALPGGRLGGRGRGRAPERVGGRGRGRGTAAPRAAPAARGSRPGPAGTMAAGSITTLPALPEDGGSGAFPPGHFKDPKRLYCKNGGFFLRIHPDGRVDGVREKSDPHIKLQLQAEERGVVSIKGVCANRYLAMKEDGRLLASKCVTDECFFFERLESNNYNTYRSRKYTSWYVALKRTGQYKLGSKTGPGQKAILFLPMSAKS
Assay [15] in a line: mitochondrial membrane potential change in A549 cells, profiling panel, cell-based, JC-1 fluorescence, basal, 24 h, 100 nL (AID 1138).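 Further: A549 lung adenocarcinoma cells under basal conditions with no added stimulus; test concentration not given here.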 Particulars: higher = more signal.
Another assay deals with Lefty1. The assay is described as follows: Lefty1 binders on small-molecule microarrays, primary screen, biochemical, small-molecule microarray, 635/667 nm fluorescence (AID 1139). The settings on record: small-molecule microarray binding, fluorescence 635/667; higher = more signal.
Assay [16] has as its system wheat germ agglutinin (Triticum aestivum), Alexa647-labelled. Put plainly: wheat germ agglutinin binders on compound microarrays, profiling panel, artefact control for SMM control-protein annotation, biochemical, small-molecule microarray, 635/667 nm fluorescence (AID 1140).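 Further: score merges 667 nm feature emission with signal to noise over triplicate slides.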 The settings on record: WGA-A647 binding, 635 nm fluorescence, higher = more signal.
In assay [17] the target is Luciferin 4-monooxygenase (Photinus pyralis) (UniProt P08659). Put plainly: firefly luciferase enzyme inhibitors, primary screen, biochemical, luminescence, purified enzyme, 2006 set (AID 1141).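 Further: cell-free assay with purified firefly luciferase at 100 ng per well in PBS; test concentration not given here.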 The settings on record: SteadyGlo luminescence, 30 min, higher = more signal, called active from +8 up or from −8 down.
Sequence of Luciferin 4-monooxygenase (Photinus pyralis) (P08659 whole entry, looked up): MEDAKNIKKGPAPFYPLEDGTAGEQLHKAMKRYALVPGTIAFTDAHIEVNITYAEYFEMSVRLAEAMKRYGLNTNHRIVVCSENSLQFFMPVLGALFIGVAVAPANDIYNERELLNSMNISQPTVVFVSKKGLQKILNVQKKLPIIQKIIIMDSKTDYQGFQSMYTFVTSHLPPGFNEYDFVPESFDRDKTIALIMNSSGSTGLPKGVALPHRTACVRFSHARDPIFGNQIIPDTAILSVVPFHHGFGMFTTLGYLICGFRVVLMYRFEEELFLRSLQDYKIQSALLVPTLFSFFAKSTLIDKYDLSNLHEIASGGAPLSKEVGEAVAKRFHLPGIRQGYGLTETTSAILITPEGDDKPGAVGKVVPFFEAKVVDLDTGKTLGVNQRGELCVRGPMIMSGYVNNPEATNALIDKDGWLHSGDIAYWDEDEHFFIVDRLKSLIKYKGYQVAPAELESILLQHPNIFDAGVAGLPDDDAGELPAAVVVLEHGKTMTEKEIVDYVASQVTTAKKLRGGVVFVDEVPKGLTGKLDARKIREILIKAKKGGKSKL

Molecules are shown by their SMILES. Active and inactive are the calls of the source.

Sequence of Focal adhesion kinase 1 (Homo sapiens) (Q05397 whole entry, looked up): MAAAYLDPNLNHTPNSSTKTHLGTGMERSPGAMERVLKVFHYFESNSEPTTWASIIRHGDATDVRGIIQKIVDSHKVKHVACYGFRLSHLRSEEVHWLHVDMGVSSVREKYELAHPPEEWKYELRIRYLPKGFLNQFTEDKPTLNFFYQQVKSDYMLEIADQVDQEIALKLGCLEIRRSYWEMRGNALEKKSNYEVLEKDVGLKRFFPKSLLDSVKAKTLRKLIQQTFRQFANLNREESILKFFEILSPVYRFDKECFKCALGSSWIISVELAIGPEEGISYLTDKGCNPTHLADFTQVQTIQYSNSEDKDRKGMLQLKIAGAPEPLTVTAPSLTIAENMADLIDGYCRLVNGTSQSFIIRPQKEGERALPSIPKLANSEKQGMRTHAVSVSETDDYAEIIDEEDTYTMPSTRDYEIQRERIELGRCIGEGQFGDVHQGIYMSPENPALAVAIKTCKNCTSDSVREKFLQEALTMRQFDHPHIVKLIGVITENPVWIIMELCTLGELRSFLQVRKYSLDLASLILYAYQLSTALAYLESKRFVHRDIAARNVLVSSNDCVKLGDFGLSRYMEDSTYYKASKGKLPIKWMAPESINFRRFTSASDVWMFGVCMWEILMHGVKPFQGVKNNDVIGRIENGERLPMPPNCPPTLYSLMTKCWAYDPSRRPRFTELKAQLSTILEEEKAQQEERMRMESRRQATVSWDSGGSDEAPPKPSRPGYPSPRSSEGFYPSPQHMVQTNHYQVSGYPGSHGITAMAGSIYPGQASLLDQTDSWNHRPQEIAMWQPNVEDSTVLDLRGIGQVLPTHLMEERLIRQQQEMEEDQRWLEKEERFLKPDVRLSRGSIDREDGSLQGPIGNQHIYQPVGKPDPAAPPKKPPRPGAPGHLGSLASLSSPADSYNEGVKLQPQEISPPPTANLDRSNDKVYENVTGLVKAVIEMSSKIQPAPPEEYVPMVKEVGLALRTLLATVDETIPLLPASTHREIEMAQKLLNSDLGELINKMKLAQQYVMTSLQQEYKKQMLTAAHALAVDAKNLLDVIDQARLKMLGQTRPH
Sequence of Follistatin (Homo sapiens) (P19883 whole entry, looked up): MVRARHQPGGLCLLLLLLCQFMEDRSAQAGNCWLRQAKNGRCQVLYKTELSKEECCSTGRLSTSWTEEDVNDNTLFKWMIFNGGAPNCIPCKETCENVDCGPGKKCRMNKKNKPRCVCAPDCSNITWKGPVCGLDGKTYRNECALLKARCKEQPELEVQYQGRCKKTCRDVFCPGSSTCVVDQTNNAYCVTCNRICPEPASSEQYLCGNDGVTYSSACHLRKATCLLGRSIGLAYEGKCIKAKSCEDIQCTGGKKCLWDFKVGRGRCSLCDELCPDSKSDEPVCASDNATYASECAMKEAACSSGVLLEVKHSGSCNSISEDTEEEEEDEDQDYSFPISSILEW
Sequence of Concanavalin-A (Canavalia ensiformis) (P02866 whole entry, looked up): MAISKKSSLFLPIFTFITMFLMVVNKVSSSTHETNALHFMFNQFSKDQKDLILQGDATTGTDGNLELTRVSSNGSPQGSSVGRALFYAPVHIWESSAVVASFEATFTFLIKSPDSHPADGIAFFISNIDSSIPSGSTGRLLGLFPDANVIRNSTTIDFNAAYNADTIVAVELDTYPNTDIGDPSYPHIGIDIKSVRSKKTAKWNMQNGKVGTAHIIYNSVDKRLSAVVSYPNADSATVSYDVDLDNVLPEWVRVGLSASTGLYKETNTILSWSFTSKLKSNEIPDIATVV
Sequence of Albumin (Bos taurus) (P02769 whole entry, looked up): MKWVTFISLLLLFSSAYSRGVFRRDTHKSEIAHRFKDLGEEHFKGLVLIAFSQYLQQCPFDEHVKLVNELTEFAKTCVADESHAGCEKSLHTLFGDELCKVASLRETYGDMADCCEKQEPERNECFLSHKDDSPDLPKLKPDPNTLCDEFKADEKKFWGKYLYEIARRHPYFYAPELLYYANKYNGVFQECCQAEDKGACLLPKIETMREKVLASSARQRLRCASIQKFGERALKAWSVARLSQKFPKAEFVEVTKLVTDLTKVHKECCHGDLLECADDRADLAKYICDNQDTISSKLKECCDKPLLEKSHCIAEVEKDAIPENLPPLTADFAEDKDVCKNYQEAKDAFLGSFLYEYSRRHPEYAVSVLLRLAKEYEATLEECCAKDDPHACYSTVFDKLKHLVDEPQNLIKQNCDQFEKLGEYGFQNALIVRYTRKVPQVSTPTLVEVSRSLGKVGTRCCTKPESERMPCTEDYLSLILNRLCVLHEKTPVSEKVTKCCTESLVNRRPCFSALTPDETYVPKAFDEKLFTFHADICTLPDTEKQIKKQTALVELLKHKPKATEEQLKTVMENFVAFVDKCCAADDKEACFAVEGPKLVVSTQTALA

Regarding `[N-]=[N+]=NCc1ccccc1[C@@H]1OC(c2ccc(OCCCO)cc2)=N[C@]1(CCS(=O)(=O)c1ccccc1)C(=O)O`, the composite z-score in the assay with Albumin (Bos taurus) is 0.951; in assay [2], 0.0311; in assay [3] it was -0.0145; in assay [4], 0.786; in [5], 1.6; in assay [6] it was 0.0649. For the same compound, the composite z-score was 0.585 in the assay with Sam68 (KHDRBS1); -1.92 in assay [7]; 0.448 in [8]; 0.843 in assay [9]; 0.843 in [10]; 0.809 in assay [11]. Besides, the composite z-score in assay [12] is 0.839; in assay [13] it was 0.0575; in assay [14], -0.517; in the assay on Lefty1, 0.381; in assay [16] it was 1.17. The composite Z-score in [1] was 0.0313 (inactive). Moreover, the z-score in assay [15] was -0.586; in assay [17] it was -5.21 (inactive).
As to `COC(=O)[C@@]1(Cc2ccc(F)cc2)[C@H]2c3cc(C(=O)N4CCCC4)n(CCc4c[nH]c5ccccc45)c3C[C@H]2CN1C(=O)c1ccccc1`, the composite z-score in the assay with Albumin (Bos taurus) worked out at 1.11; in assay [2] it was 0.558; in assay [3], 0.184; in assay [4], 0.795; in assay [5] it was 3.17; in [6], 1.76. The composite z-score worked out at 1.3 in the assay on Sam68 (KHDRBS1); 0.291 in assay [7]; 0.984 in assay [8]; 1.56 in assay [9]; 1.26 in assay [10]; 1.27 in assay [11]. Further, the composite z-score in assay [12] was 0.97; in assay [13] it was 0.867; in assay [14], 0.577; in the assay with Lefty1, -0.627; in assay [16] it was 0.816. Also, the composite Z-score in [1] is -0.263 (inactive). Moreover, the figures for the z-score in assay [15] and in assay [17] were 0.775 and 2.04 (inactive), respectively.
As to `COCCOC(=O)N1C(=O)[C@@]2(c3cc(C#CCC(C(=O)OC)C(=O)OC)ccc31)[C@H](c1ccc(OCCO)cc1)N1[C@H](c3ccccc3)[C@H](c3ccccc3)OC(=O)[C@H]1[C@@H]2C(=O)N1CCc2cc(OC)c(OC)cc2C1`, the composite z-score was 0.688 with Albumin (Bos taurus); 0.0351 in [2]; -0.106 in assay [3]; 0.256 in assay [4]; 1.48 in [5]; -0.0051 in assay [6]. Moreover, the composite z-score worked out at 1.06 in the assay on Sam68 (KHDRBS1); 0.378 in assay [7]; 1.11 in assay [8]; 1.75 in assay [9]; 1.22 in [10]; 0.919 in assay [11]. Also, the composite z-score in [12] was 0.889; in assay [13], 1.37; in assay [14] it was 1.5; in the assay on Lefty1, 1.4; in assay [16] it was 1.08. Further, in assay [1], the composite Z-score is -0.388 (inactive). Also, the z-score in [15] was -0.942; in assay [17], -0.411 (inactive).
On to `CC[C@@H]1O[Si](C(C)C)(C(C)C)c2c1cc(-c1cc(C)c(OC)c(C)c1)nc2-c1ccc(Oc2ccccc2)cc1`, for which the composite z-score is -0.145 with Albumin (Bos taurus); -0.0967 in assay [2]; -0.141 in [3]; -0.272 in assay [4]; 0.133 in [5]; -0.006 in assay [6]. The composite z-score is -0.807 in the assay on Sam68 (KHDRBS1); -0.77 in assay [7]; -0.0734 in assay [8]; -0.23 in [9]; -0.772 in [10]; -0.29 in assay [11]. The composite z-score in [12] was -1.22; in assay [13] it was -0.261; in [14], -0.315; with Lefty1, 0.287; in assay [16], 0.1. Also, in assay [1], the composite Z-score was -0.837 (inactive). In addition, the z-score in assay [15] was -0.413; in assay [17] it was 1.09 (inactive).
As for `COC(=O)[C@@H]1N=C(c2ccc(OCCCO)cc2)O[C@@H]1c1ccccc1`, the composite z-score in the assay with Albumin (Bos taurus) was 0.258; in [2], -0.206; in [3], -0.104; in assay [4], 0.7; in [5] it was 0.387; in assay [6], -0.342. The composite z-score is -0.826 in the assay on Sam68 (KHDRBS1); -1.89 in assay [7]; -0.324 in [8]; 1.33 in [9]; -0.314 in assay [10]; -0.137 in assay [11]. Besides, the composite z-score is -0.887 in assay [12]; -1.36 in assay [13]; -0.837 in assay [14]; -0.447 in the assay with Lefty1; -0.0306 in assay [16]. For the same compound, in assay [1], the composite Z-score is 0.536 (inactive). For the same compound, the z-score in assay [15] is 0.135; in assay [17], -13.4 (active).
